Reference: the supplement of paper PMC12636033
± gives the standard deviation of the averaged measurements. The full ranking holds about 33,000 sequences; the median of “E-score (rank enrichment, -0.5 to 0.5)” is about -0.0028, and the highest 2% start at about 0.23. The sample as a whole holds a higher share of the highest values than the screen did.

System: 2Sb-muMax20 (muMax20 with two 1,3-bis(methyl)benzene Cys staples, A13C/A17C and Q88C/A92C, C-terminal Lys)
Assay: PBM 8-mer E-score (E-score (rank enrichment, -0.5 to 0.5)); higher = stronger preferential binding
Protocol: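 Protein binding microarray (universal PBM chip covering all 10-mers in fixed probe flanks) with chemically synthesized human Max(13-93) bHLH-LZ analogs (not full-length Max) bearing noncanonical residues (hArg, Tha, Aib, Nle at 65) and aromatic Cys staples. Read-out per 8-mer (and its reverse complement): E-score (rank-based enrichment, -0.5 to 0.5) and Z-score of median probe intensity.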

Row | Sequence | PBM 8-mer E-score
1 | CCTGTTAA | 0.0396 ± 0.043
2 | AATAATGG | 0.138 ± 0.0076
3 | AGTACCCC | 0.129 ± 0.038
4 | AACATATC | 0.124 ± 0.0061
5 | ACGCCACA | 0.113 ± 0.019
6 | ATACAACC | -0.0388 ± 0.043
7 | ACCTGTCC | 0.0598 ± 0.062
8 | CGACCAAG | -0.128 ± 0.0088
9 | AGTTAATC | 0.0432 ± 0.046
10 | AAAATCCA | 0.232 ± 0.0091
11 | ACCCGCCT | 0.0215 ± 0.042
12 | GGTATAGA | 0.0611 ± 0.0045
13 | AAGACCCA | 0.042 ± 0.021
14 | GACTTCAC | -0.0215 ± 0.052
15 | ATGGGGAC | 0.108 ± 0.083
16 | ACATGTAA | 0.217 ± 0.026
17 | ACGGGTAA | 0.0152 ± 0.05
18 | CCGCCCCC | -0.265 ± 0.034
19 | AATCTTCC | 0.0406 ± 0.055
20 | CTTACGCC | 0.0349 ± 0.067
21 | AGCCTATG | -0.168 ± 0.032
22 | AATACGCT | 0.188 ± 0.045
23 | ACAAACTA | 0.152 ± 0.048
24 | AGAGCAAA | -0.124 ± 0.036
25 | GATTGCGA | -0.103 ± 0.03

Row | Sequence | PBM 8-mer E-score
26 | AAGCCGCC | -0.0339 ± 0.045
27 | AGCTCAAG | -0.0222 ± 0.065
28 | CTGCTCTC | -0.0222 ± 0.021
29 | ACGGACAA | 0.0365 ± 0.0016
30 | CTGTCATC | 0.0122 ± 0.062
31 | CCCTCCCA | 0.325 ± 0.076
32 | TCGAAGAA | 0.0801 ± 0.041
33 | CATATTAG | 0.132 ± 0.032
34 | GCGGGGGA | 0.0111 ± 0.068
35 | ACCCCAAC | 0.217 ± 0.019
36 | AAAACTGC | -0.0787 ± 0.029
37 | CCCACTTA | 0.2675 ± 0.00044
38 | CATGAGCG | -0.0614 ± 0.0046
39 | AATTGGTG | 0.142 ± 0.023
40 | CGCGACCG | -0.221 ± 0.029
41 | CGTATTTA | 0.2434 ± 0.0022
42 | ATAGGCAG | 0.165 ± 0.037
43 | AGTTGTAG | 0.0711 ± 0.018
44 | GATTCCCA | -0.109 ± 0.031
45 | AGAAATAG | 0.232 ± 0.034
46 | CCACTTAA | 0.0781 ± 0.04
47 | AGAATTGA | -0.00649 ± 0.005
48 | GCATTATA | 0.14 ± 0.041
49 | CGTGGAGA | 0.0751 ± 0.065
50 | ATTGATTA | 0.0825 ± 0.032

Row | Sequence | PBM 8-mer E-score
51 | GTTGGGGA | 0.166 ± 0.092
52 | AATGTGGC | 0.0323 ± 0.0018
53 | ACAAATGG | 0.266 ± 0.032
54 | ATGGGGAA | 0.296 ± 0.074
55 | GGTGGGGA | 0.302 ± 0.032
56 | AGTTCAAA | -0.0257 ± 0.13
57 | GCACGTAC | 0.0889 ± 0.026
58 | TCACACCA | 0.0297 ± 0.027
59 | ACGCGCCC | 0.00592 ± 0.048
60 | TATTAGAA | 0.259 ± 0.036
61 | CAAAATTA | 0.108 ± 0.0041
62 | TTATATAA | 0.241 ± 0.086
63 | CATCGCGA | 0.056 ± 0.036
64 | ACGTGGAG | 0.279 ± 0.0086
65 | TAATATGA | 0.168 ± 0.022
66 | ACCTATAA | 0.00571 ± 0.046
67 | TAACCGTA | 0.179 ± 0.033
68 | CACTAGAG | -0.0261 ± 0.065
69 | CCAGACGC | -0.135 ± 0.041
70 | GTATAAAA | 0.247 ± 0.042
71 | CGTTTAAC | 0.0567 ± 0.0093
72 | AATTGGGT | 0.2396 ± 0.0021
73 | ATATGGGC | 0.192 ± 0.062
74 | CTACATTC | 0.0832 ± 0.066
75 | ACCACGCG | 0.283 ± 0.02

Row | Sequence | PBM 8-mer E-score
76 | ACGCAGCA | -0.0676 ± 0.011
77 | CCACCCTA | 0.189 ± 0.0062
78 | ACCCACGT | 0.35 ± 0.025
79 | CCGATCGC | 0.0847 ± 0.035
80 | AACCACGC | -0.0289 ± 0.036
81 | ATCGCTCA | 0.0207 ± 0.008
82 | GACTGAGC | -0.267 ± 0.057
83 | ATGGCCGA | -0.0989 ± 0.12
84 | TGCCCAAA | -0.17 ± 0.028
85 | GCCAATTA | 0.127 ± 0.041
86 | ATGTGATA | 0.137 ± 0.099
87 | CCCAATTA | 0.221 ± 0.021
88 | AGGGGCAA | 0.159 ± 0.017
89 | GCCCCAAA | 0.117 ± 0.0026
90 | ACCTTCAC | 0.016 ± 0.0064
91 | ATTGTACA | 0.241 ± 0.042
92 | AGATCCCA | -0.0112 ± 0.031
93 | ATTACACG | 0.0209 ± 0.026
94 | CCTTACAA | -0.0496 ± 0.00098
95 | ATTCGGCA | -0.0961 ± 0.057
96 | GCGTGATA | 0.113 ± 0.028
97 | ACCCGCCG | 0.0869 ± 0.081
98 | CCAATCTA | 0.094 ± 0.0061
99 | CCCAACTA | 0.242 ± 0.0045
100 | ATGGGGCG | 0.305 ± 0.011

Row | Sequence | PBM 8-mer E-score
101 | ACAGTACC | -0.0999 ± 0.06
102 | TAATAACA | 0.0232 ± 0.011
103 | ACGGGGTG | 0.118 ± 0.023
104 | AATACGTC | 0.0547 ± 0.024
105 | ACTATACG | 0.156 ± 0.033
106 | GCGGGGAA | 0.247 ± 0.02
107 | AGCGAGGA | -0.0458 ± 0.014
108 | AGTATCCG | -0.139 ± 0.029
109 | ACAAGAAC | 0.152 ± 0.045
110 | TTAGCAAA | 0.1884 ± 0.00076
111 | CCCTACGA | 0.232 ± 0.0033
112 | ACGCCCCC | -0.18 ± 0.1
113 | TGCGAGCA | 0.146 ± 0.052
114 | ACGCGCGG | 0.178 ± 0.038
115 | ACTTCAAA | -0.125 ± 0.065
116 | ATACGTAC | 0.16 ± 0.0041
117 | AAATATAA | 0.21 ± 0.022
118 | CTCTTTGA | -0.0279 ± 0.036
119 | GACTTTCC | -0.0524 ± 0.043
120 | GGTGCCGA | -0.189 ± 0.027
121 | CTTAATTC | 0.173 ± 0.039
122 | ATATCCGC | -0.0334 ± 0.094
123 | ACAAAACC | 0.13 ± 0.14
124 | AAATCGAC | 0.0123 ± 0.035
125 | CTCCCCTA | 0.182 ± 0.019

Row | Sequence | PBM 8-mer E-score
126 | AGGTAAAC | -0.0251 ± 0.11
127 | ATAGGGAA | 0.0733 ± 0.043
128 | ACACATGT | 0.334 ± 0.0089
129 | TCGAAAGA | 0.0439 ± 0.024
130 | ATATAAGA | 0.249 ± 0.011
131 | ATCCCCCA | -0.171 ± 0.032
132 | CACCTATG | -0.067 ± 0.015
133 | AGGGATTA | -0.0189 ± 0.016
134 | GGGAGACA | 0.115 ± 0.016
135 | AATAGCAG | -0.0835 ± 0.028
136 | ATATTCAA | 0.171 ± 0.023
137 | ACTGTATA | 0.236 ± 0.042
138 | CACGCGTA | 0.199 ± 0.021
139 | ACCCACCA | 0.274 ± 0.027
140 | AATGCATG | 0.26 ± 0.017
141 | ATCTACTC | -0.0796 ± 0.04
142 | CTGCATTA | 0.0983 ± 0.0036
143 | GTGTTTTA | 0.098 ± 0.036
144 | AATGAGAA | -0.0163 ± 0.03
145 | ATATGGGA | 0.13 ± 0.017
146 | ATACTTTG | 0.18 ± 0.031
147 | AAGAGGGC | 0.0019 ± 0.0019
148 | AACATAAT | 0.297 ± 0.014
149 | CATAGATG | -0.111 ± 0.065
150 | CCTGCACC | -0.0811 ± 0.0012

Row | Sequence | PBM 8-mer E-score
151 | ACGTGCAC | 0.281 ± 0.028
152 | AGATGATC | -0.147 ± 0.013
153 | GCACACAA | 0.233 ± 0.012
154 | CATTAATA | 0.148 ± 0.024
155 | CTAAGGTC | 0.0156 ± 0.022
156 | CCAATCTC | 0.256 ± 0.024
157 | GATTTCCC | 0.0913 ± 0.071
158 | CCTCCACC | 0.0772 ± 0.089
159 | CGTACCCA | 0.0446 ± 0.097
160 | CGAAACAA | 0.0409 ± 0.023
161 | AGTGGGAT | 0.293 ± 0.031
162 | AGTGGGGA | 0.3126 ± 0.0004
163 | ACCCCATA | 0.147 ± 0.013
164 | CATCCCCA | 0.141 ± 0.047
165 | AATTTGGT | 0.0829 ± 0.018
166 | ACCAATTC | -0.0487 ± 0.032
167 | ATGCCATC | 0.134 ± 0.0047
168 | ACGATCGC | 0.0439 ± 0.021
169 | TTAACTAA | 0.241 ± 0.014
170 | ACTAGTAT | 0.201 ± 0.067
171 | ACCATAAG | 0.0575 ± 0.0016
172 | CTTAGGCA | -0.203 ± 0.024
173 | CCGTATGC | -0.07 ± 0.043
